system: PXR:RXRa (NR concentration 270 nM, RXRa partner concentration 90 nM); assay: PBM binding z-score (relative to random genomic background probes); higher = stronger binding; sequences stand for … in GC…GCGATTGACAGCGTAGAATGAAGG
In short: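 Regression normalization was applied to scanned fluorescence from custom Agilent 4×180K protein-binding microarrays. Before scanning, arrays were incubated 1 h with ligand-free nuclear receptor dimers, and binding was detected with antibodies against each partner (one per run). Binding z-scores use the random background probes as reference.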

Row | Sequence | PBM binding z-score
1 | CCTAGTTGGTCAAGGTCACGCACGCTATAGGTAC | 4.64
2 | GATACAGGGTCATCTAGAGGCCAGAGTATGGAAA | 4.97
3 | AGTCAAAGTTCACTAGGTTACGTAAGATTCAGCT | 4.58
4 | CCAGACAGGTGAAAGGTAACTCACTCTGGTACGC | 0.983
5 | ATCTCTAGGTGAAAGTTCAGTGAATCCCGAGGAT | 2.87
6 | CAAACTAGGTCAAGGTCAAATTCGGTTTGTGCCA | 5.45
7 | CAAACTAGGTCACGAAAGGTCAAAATCGAATGAC | 6.92
8 | CCTACTGGGCCAAGGTCATTGACCAGTCAAAGCA | 3.71
9 | TTAACAAGGTGAAAGGTCGTTGATGCACGCCTTG | 3.92
10 | CCTGCTCGGTCAATGGTCAGCTAAAGCAGCTCGC | -0.189
11 | CGTCAAAGTTCAAGGTAATGTAACAGAAAGCAGC | 3.95
12 | CAAACTAGGTCAAAGGTCAAAGACGAGCCAACCA | 7.17
13 | CCTACTGGGCCATTGAGAGGTCATTGATCATATG | 4.37
14 | CCTGCTAGTTCATGGTCAGCTAATCTACAGTATG | 0.563
15 | TCTAGTTCGTCACGGAGGTCACACACGACGGGTA | 5.15
16 | AGAATGAGGTTAGCAAAGATCAGGGAAACGCTTG | 0.442
17 | TAGCCTAGGTCATTCAGGGGCTAGTATAGAAAGC | 2.36
18 | ACTCGGAGGACAAAGGTAAGAGCTACGCCAGTGA | -0.339
19 | TCATATAGGTAATCAGGTGAAAGTCCGTAAGTTA | 0.832
20 | CCTACTGGGCCAAAGGTCATTGACTCCAATGCTC | 5.52

Row | Sequence | PBM binding z-score
21 | AAATGTAGGTTAAGGGTCATTCAGGTTGGTTCGC | 5.32
22 | GGAACTAGGGCAAAGTTGATAGCATCTGTCGACG | -0.217
23 | CAAACTAGGTCAAGGGGTCAAAGTCCGCTTCCCG | 6.31
24 | ATCGAAAGGTCGTGAGGTGAGTACACAGAAAGGC | 3.57
25 | CGAACTAGTTCAAGGACAGTGAATCTCCGCACGC | 0.352
26 | CCTGCTAGTTCAATGGTCAGCTAAAGCAGCTCGC | 0.465
27 | ATATGTAGGTTAGCGGGGGTCATTCAGACTAGGC | 6.34
28 | CGTCCAAGGTCAGCAGGTGAGTGAAAGCGACGTG | 2.41
29 | TAGCCTCGGTCATTGGGCCAGTATAGTACGCATC | -0.491
30 | GCTAGTTGGTCAGTAAATGGTCACACACCGGTCG | -0.0876
31 | AGACAAAGTTCAGGACGAGGTAACGTAAAGCACG | 3.02
32 | CGCACTAGGTCATTGACAGGACAGTGAATAGTAA | 1.82
33 | ATGGAAAGGTCGTGAGGTGAGTATACAGAAAGGC | 3.42
34 | ATATCTAGGTAAAAGTTCAGTGAATCCCGAGGAT | 2.33
35 | CCTACTGGGCCGAGGTCATTGATCAGTCAAAGCA | 4.62
36 | TTACCAAAGTGAAAGGTCGTTGATGCACGCCTTG | 2.3
37 | CCTAGTAGGTTATGGGGCATTCAGGCAACGGTGA | 0.0613
38 | AGTCAAAGTTCATCTGGGTAACGTAAGATATGCT | 5.16
39 | TCTTGTAGATCAAAGGTCAAGAAAGCCGAAGCCT | 4.83

From the supplement of paper PMC6555819
